Results: article PMC4336329 (PLoS ONE, 2015)
The campaign covered roughly 310,000 compounds. About 14,000 (4.5%) showed an effect of 50% or more. The effect is printed as a negative number. Only a selection was taken, and strong results are over-represented in it overall.

Biological target: human ether-à-go-go-related gene (hERG) potassium channel (human, UniProt Q12809)
Assay: primary screen, population patch clamp on CHO cells stably expressing hERG; higher = less effect of the substance
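Note: peak tail current of the secondary pulse compared with the same well before compound.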

human ether-à-go-go-related gene (hERG) potassium channel, sequence (Q12809 whole entry, looked up): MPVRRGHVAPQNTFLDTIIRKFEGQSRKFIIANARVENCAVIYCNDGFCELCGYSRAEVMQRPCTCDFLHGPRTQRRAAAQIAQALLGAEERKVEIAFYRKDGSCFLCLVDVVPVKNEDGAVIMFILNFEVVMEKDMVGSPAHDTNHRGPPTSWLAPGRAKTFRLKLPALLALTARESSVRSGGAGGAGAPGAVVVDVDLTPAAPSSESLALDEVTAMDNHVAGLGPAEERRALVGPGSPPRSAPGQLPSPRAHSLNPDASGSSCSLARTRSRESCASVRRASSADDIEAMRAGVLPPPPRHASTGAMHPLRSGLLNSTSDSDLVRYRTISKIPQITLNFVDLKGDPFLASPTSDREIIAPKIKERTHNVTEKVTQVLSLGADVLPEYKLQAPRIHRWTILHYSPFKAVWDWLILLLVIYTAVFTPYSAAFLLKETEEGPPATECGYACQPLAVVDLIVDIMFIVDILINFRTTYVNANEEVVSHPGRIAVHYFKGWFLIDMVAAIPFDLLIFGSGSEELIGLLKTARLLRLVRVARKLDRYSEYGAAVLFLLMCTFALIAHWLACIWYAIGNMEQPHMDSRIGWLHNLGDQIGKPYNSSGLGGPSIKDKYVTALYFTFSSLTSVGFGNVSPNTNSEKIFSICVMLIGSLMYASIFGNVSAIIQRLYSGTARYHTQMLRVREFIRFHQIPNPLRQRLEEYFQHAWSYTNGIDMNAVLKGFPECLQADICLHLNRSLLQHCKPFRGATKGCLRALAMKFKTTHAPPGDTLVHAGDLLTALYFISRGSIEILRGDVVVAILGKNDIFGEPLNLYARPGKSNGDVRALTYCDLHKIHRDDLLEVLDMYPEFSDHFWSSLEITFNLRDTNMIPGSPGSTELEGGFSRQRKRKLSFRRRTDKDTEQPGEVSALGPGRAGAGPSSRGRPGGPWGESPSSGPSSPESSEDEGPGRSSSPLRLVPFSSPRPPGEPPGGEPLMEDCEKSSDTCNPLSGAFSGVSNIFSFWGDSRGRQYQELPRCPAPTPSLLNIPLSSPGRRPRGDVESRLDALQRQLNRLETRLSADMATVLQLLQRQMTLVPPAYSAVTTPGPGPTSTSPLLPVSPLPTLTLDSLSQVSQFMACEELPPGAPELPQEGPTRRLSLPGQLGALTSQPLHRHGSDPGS

| Structure (SMILES) | hERG current change (%, negative = inhibition) at 10uM |
| --- | --- |
| Cc1ccc(OCCNC(=O)CNC(=O)c2ccccc2Cl)cc1 | -3.58% |
| CCN(CC(=O)Nc1cc(Cl)ccc1-n1cncn1)Cc1nc2ccccc2c(=O)[nH]1 | -60.3% |
| Cc1ccc(NC(=O)CCC(=O)N/N=C/c2coc3ccccc3c2=O)cc1 | 0.733% |
| O=C(c1cnc2ccccc2n1)N1CCN(c2ccc(C(F)(F)F)cn2)CC1 | -17.1% |
| CN1CCN(/N=C/c2nc(-c3ccccc3Cl)n3ccccc23)CC1 | -34.1% |
| COC(=O)c1ccccc1NC(=O)N1CSC[C@H]1C(=O)OC | 15.8% |
| O=C(N/C(=C/c1ccccc1)C(=O)N1CCCCCC1)c1ccccc1 | -12.4% |
| O=C(/C=C/c1ccc(Cl)cc1)NCCN1CCOCC1 | -24% |
| CC(=O)c1sc2nsc(SCCN3CCCC3)c2c1N | -0.32% |
| CC1CC(C)CN(C(=O)CNS(=O)(=O)c2ccc(Br)s2)C1 (centres unmarked) | -1.92% |
| CCc1cc(=O)oc2c(CNC(Cc3ccccc3)C(=O)O)c(O)ccc12 (centres unmarked) | 9.3% |
| CCOC(=O)c1c(CNCCN(CC)CC)n(C)c2cc(Br)c(OC)cc12.Cl | -68.5% |
| COc1ccc(-n2nc(C(=O)NCC(=O)NCc3ccccc3OC)c3ccccc3c2=O)cc1 | -69.5% |
| CCN1C(=NCCCCO)N[C@@H](c2cccc(C(F)(F)F)c2)C(C(=O)OC)=C1C | 5.89% |
| COc1ccc(-n2nnnc2SC(C)C(N)=O)cc1 (centres unmarked) | 8.68% |
| CC(=O)Nc1ccc(NS(=O)(=O)c2ccc(-c3cnc(C4CC4)o3)cc2)cc1 | 3.37% |
| O=C(NC1CCCC1)C1CC(=O)N(CCc2ccccc2)C1 (centres unmarked) | 9.66% |
| Cc1cccc(Cn2c(CN3CCN(Cc4ccccc4)CC3)nc3c2c(=O)[nH]c(=O)n3C)c1 | -64.9% |
| O=C1CNC(=O)/C(=C\c2ccccc2)N1 | 11.8% |
| CCN(CC)c1ccc(C2C(C(=O)OCCOC(C)C)=C(C)NC3=C2C(=O)CCC3)cc1 (centres unmarked) | -12.3% |
| CCOC(=O)C1=C(N)OC2=C(C(=O)CCC2)C1c1cccs1 (centres unmarked) | 1.13% |

| Structure (SMILES) | hERG current change (%, negative = inhibition) at 10uM |
| --- | --- |
| NS(=O)(=O)c1ccc(NCc2ccccc2OCc2ccccc2F)cc1 | -2.39% |
| CC(C)C(=O)N1CCN(c2ccccc2NC(=O)c2ccc(C#N)cc2F)CC1 | -72.2% |
| O=C(CN1CCN(c2ccccc2)CC1)NC(=O)NCc1ccco1 | 9.72% |
| CCN(CC)Cc1ccccc1CNC(=O)c1cccc(S(=O)(=O)Nc2ccc3c(c2)OCO3)c1 | -71.3% |
| Cc1cccc(C(=O)NNS(=O)(=O)c2ccc(F)cc2)c1 | 8.24% |
| Cc1ccc(OCCCCN2CCCCC2)c(C)c1 | -24.6% |
| CC(C)(C)c1nc2ccc(NS(=O)(=O)c3ccc(F)c(F)c3F)cc2[nH]1 | 10.6% |
| COc1ccc(CC(=O)NCCS(=O)(=O)N2CCN(c3ccccc3OC)CC2)cc1 | -17.1% |
| COc1ccc(CCN(C)CC(O)c2ccccc2)cc1OC.O=C(O)C(=O)O (centres unmarked) | -32.2% |
| CCOc1ccc(Cc2nn[nH]n2)cc1 | 9.6% |
| C#CCNc1nc(CC)nc2c1nnn2Cc1ccccc1F | -0.696% |
| CCc1ccc(NC(=O)c2cc(C(C)C)on2)cc1 | -27.3% |
| Cc1ccc(NC(=O)C[n+]2cc(-c3ccc(C)cc3)n3c2CCC3)cc1.[Cl-] | -70% |
| O=C(Cc1cccs1)N/N=C/C=C\c1ccccc1[N+](=O)[O-] | 13.3% |
| COc1ccc2oc(C(=O)NCc3ccco3)c(C)c2c1 | 8.36% |
| N#Cc1ccsc1NC(=O)C1CCN(C(=O)c2ccc(F)cc2)CC1 | -45.7% |
| CN(Cc1nc2ccccc2c(=O)[nH]1)C(=O)COc1ccccc1Cc1ccccc1 | -43.3% |
| O=C(Nc1ccc(Oc2ccccc2)nc1)C1CCN(Cc2ccco2)CC1 | -30.8% |
| COc1ccc(NC(=O)CSc2nc3ccccc3c(=O)n2CCCN2CCCCC2)c(OC)c1 | -65.7% |
| CCOc1ccc(-n2nnnc2-c2nc3ccccc3s2)cc1 | 11.9% |
